Assay outcomes: PubChem BioAssay, several laboratories
CYP2C19 activ: cytochrome P450 2C19 (human) activation. 96,000 tested, under 10 active. recombinant CYP2C19, luciferin-H EGE luminescence; active compounds read high; 0 = fully inhibited enzyme, 1 = untreated enzyme. activation factor at 5 µM. P33261;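 active = activation factor of at least 2 at 5 µM in the primary screen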
Target sequence (P33261 whole entry, looked up): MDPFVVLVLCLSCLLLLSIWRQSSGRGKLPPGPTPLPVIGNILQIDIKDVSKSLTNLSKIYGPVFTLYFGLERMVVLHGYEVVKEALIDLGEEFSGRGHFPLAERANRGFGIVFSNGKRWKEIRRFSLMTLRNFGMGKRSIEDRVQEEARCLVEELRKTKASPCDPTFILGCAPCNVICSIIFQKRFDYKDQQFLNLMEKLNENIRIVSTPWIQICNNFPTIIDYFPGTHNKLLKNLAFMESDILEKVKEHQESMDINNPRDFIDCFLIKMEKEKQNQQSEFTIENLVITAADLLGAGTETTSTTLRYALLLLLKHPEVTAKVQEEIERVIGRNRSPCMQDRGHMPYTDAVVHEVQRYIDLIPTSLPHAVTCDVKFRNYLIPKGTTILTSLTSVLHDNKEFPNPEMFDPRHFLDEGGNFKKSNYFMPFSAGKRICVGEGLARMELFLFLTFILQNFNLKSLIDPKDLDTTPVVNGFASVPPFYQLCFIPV
CYP2C19 inh: inhibitors of human CYP2C19; inhibition, % at 5 µM; 96,000 compounds, 21% hits; AID 778; CYP2C19 Supersomes, luciferin-H EGE luminescence, 30 min; P33261;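 active = CYP2C19 inhibition above a set limit at 5 µM in the primary screen, cut at about 50% in these data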
CYP2C9 inh: human CYP2C9 inhibition | P11712 | 96,000 compounds, 20% hits | AID 777 | inhibition, % at 5 µM | CYP2C9 Supersomes, luciferin-H conversion, luminescence;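 active = blocking of liver enzyme CYP2C9 beyond about 50% at 5 µM, limit read from the data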
PLK1 PBD inh: blocks phosphopeptide binding to human Plk1 polo box domain | P53350 | Plk1 PBD phosphopeptide binding, fluorescence polarization | inhibition, %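 (tested at about 20 µM)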 | 97,000 compounds, 0.13% hits | AID 693; in the data active = inhibition above about 34%, passing the limit was not always enough
CYP2C9 act: CYP2C9 (human) activation | P11712 | recombinant CYP2C9, luciferin-H conversion, luminescence; active compounds read high; factor 1 = untreated enzyme, 0 = blocked | activation factor at 5 µM | 96,000 compounds, 1.4% hits;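 active = activation factor of 2 or more for CYP2C9 at a 5 µM dose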
PLK1 inh: PLK1 (human) kinase inhibition | recombinant PLK1 kinase, TR-FRET peptide phosphorylation | inhibition, % at 10 µM | 97,000 compounds, 0.53% hits;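 active = inhibition of 50% or more in the single-concentration screen; inactive = inhibition below 50%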
Each line names hits and unclear results; the compound was inactive in the other large screens. In the library only some 28% were active in any assay of this set; here they are far more common.

COc1ccc(CCNc2nnc(Sc3nnnn3-c3ccccc3)s2)cc1OC	CYP2C19 inh 73.3
COc1ccc(C)cc1S(=O)(=O)N(CC(=O)NCc1ccc(Cl)cc1)Cc1ccccc1	CYP2C19 inh 72, CYP2C9 inh 89
COC(=O)c1ccccc1NC(=O)Cn1c(=O)oc2ccc(Cl)cc21	CYP2C19 inh 74
CCOC(=O)c1cnc2ccccc2c1NCCc1ccc(OC)c(OC)c1	CYP2C19 inh 74.7, CYP2C9 inh 82.6
Cc1ccc(NCN2C(=O)C3CC=CCC3C2=O)cc1 (stereo not given)	none (no result: CYP2C19 activ, CYP2C19 inh, CYP2C9 inh, CYP2C9 act)
CC1C(c2ccccc2)N(C)C(c2ccccc2)CC1(O)c1ccccc1 (stereo not given)	CYP2C19 inh 65
O=C(CCCOc1ccccc1)Nc1nncs1	CYP2C19 inh 97, CYP2C9 inh 83
Cc1cccc(C(=O)N2CCN(C(=O)c3cccc(C)c3)C(C)C2)c1 (stereo not given)	CYP2C19 inh 89, CYP2C9 inh 78
CC(=O)Nc1ccc(S(=O)(=O)N2CCN(C)CC2)cc1	none
Cc1nc(CC(=O)Nc2nc(-c3ccccc3)cs2)cs1	CYP2C19 inh 51.7
Cc1ccc(SCc2[nH]nc3c2C2(C(=O)Nc4ccc([N+](=O)[O-])cc42)C(C#N)=C(N)O3)cc1 (stereo not given)	CYP2C9 inh 52
Cc1ccc(S(=O)(=O)Nc2ccc(N3CCOCC3)cc2)cc1	CYP2C19 inh 96.4, CYP2C9 inh 94.4
O=C(NCc1cccnc1)C1CC(=O)N(CCc2ccccc2)C1 (stereo not given)	CYP2C19 inh 80
Cc1cc(NC(=O)C2(c3ccccc3)CCCC2)no1	none
Cc1ccnc(SCCn2c(N3CCOCC3)nc3c2c(=O)n(C)c(=O)n3C)n1	none (no result: CYP2C19 activ, CYP2C19 inh, CYP2C9 inh, CYP2C9 act)
Cc1occc1-c1nnc(SCC(=O)N2CCOCC2)n1Cc1ccco1	none (no result: PLK1 PBD inh, PLK1 inh)
Cc1ccccc1-c1nc(CN2CCC(C(=O)N3CCN(c4ccccn4)CC3)CC2)c(C)o1	CYP2C9 inh 55
CCCS(=O)(=O)c1c(S(=O)(=O)CCC)c2c(N)cccn2c1C(=O)c1ccc(Br)cc1	none (no result: CYP2C19 activ, CYP2C19 inh, CYP2C9 inh, CYP2C9 act)
C=CCSc1n[nH]c(-c2ccccc2)n1	none
CCn1cc(Br)c(C(=O)Nc2ccc(C(=O)OC(C)C)cc2)n1	CYP2C19 inh 75
Cc1cc(C)n(-c2ccc(C(=O)Nc3ccccc3N3CCOCC3)cc2)n1	none
O=C(c1cncc(Br)c1)N1CCCc2ccccc21	CYP2C19 inh 62
Cc1cc(C)c2c(c1)/C(=C/C(=O)c1ccc(Br)s1)C(=O)N2	none
CCC(=O)Nc1ccc(C(=O)OCc2ccccc2Cl)cc1	CYP2C19 inh 57
COC(=O)c1ccc(CNC(=O)/C=C/c2cc([N+](=O)[O-])ccc2OC(F)F)cc1	none
N=c1n(CCN2CCOCC2)c2ccccc2n1CC(O)COc1ccccc1 (stereo not given)	none
O=C(NC(=S)Nc1ccc(C(=O)N2CCOCC2)cc1)c1ccc([N+](=O)[O-])cc1	none
CCN(C(=O)C1CCN(S(=O)(=O)c2cccc3nonc23)CC1)c1ccccc1	none
CCCC(=O)C1=C(O)C(C(=O)OC)C(C)(C)CC1=Nc1ccncc1 (stereo not given)	CYP2C19 inh 90, CYP2C9 inh 61 (no result: PLK1 PBD inh, PLK1 inh)
O=C(c1ccc(CS(=O)(=O)c2c(Cl)cccc2Cl)o1)N1CCN(c2ccccn2)CC1	CYP2C19 inh 93
COC(=O)c1cc(Br)c(=O)n(CCc2ccc(O)cc2)c1	CYP2C19 inh 52
COc1cccc(-c2nnc(SCc3ccccn3)n2C)c1	none
Cc1ccc(-c2nc(SCC(=O)N(C)C3CCS(=O)(=O)C3)[nH]c2-c2ccc(C)cc2)cc1 (stereo not given)	none
N#CCCN(Cc1cccnc1)C(=O)Nc1ccc(Cl)c(Cl)c1	CYP2C19 inh 92.1, CYP2C9 inh 63.8
COC(=O)c1c(F)c(F)c(NCCO)c(F)c1F	none
O=C(c1ccc(CS(=O)(=O)c2ccc(Br)cc2)o1)N1CCN(c2ccccn2)CC1	CYP2C9 inh 69
Cc1ccc(S(=O)(=O)Cc2ccc(C(=O)N3CCN(c4cc(C)ccc4C)CC3)o2)cc1	none
CC1Cc2ccccc2N1C(=O)CSc1nnnn1C (stereo not given)	none
CN1CCN(c2cc(=O)n(C3CCCCC3)c(=O)[nH]2)CC1	PLK1 inh 65
CCn1c(SCC(=O)Nc2nc(C)cs2)nnc1C(NC(=O)c1ccccc1Cl)C(C)C (stereo not given)	CYP2C19 inh 52
CC(C)CCn1c(SCCc2ccccc2)nc2c1c(=O)[nH]c(=O)n2C	CYP2C19 inh 50.4, CYP2C9 inh 92.8
COC(=O)Nc1cc(C(F)(F)F)ccc1N1CCN(c2ccccc2)CC1	none
CCN(CC(=O)Nc1ccc2c(c1)OC(F)(F)O2)Cc1nc2ccccc2c(=O)[nH]1	CYP2C19 inh 88, CYP2C9 inh 92
O=C(c1ccco1)N1CCN(S(=O)(=O)c2ccc(F)cc2)CC1	CYP2C19 inh 53
CCN(CC)CC(O)COc1ccc2c(c1)OCO2 (stereo not given)	none
COc1ccc(CC2CCOC2=O)cc1 (stereo not given)	CYP2C19 inh 76
COc1cccc(NC(=O)Nc2ccc3c(c2)N(C)C(=O)CS3)c1	CYP2C19 inh 65
COCCNC(=S)N/N=C(\C)c1ccc(-n2ccnc2)cc1	CYP2C19 inh 99, CYP2C9 inh 100
COc1ccc(C2=Nn3c(nnc3-c3cccnc3)SC2)cc1OC	none (no result: PLK1 PBD inh, PLK1 inh)
NC1=NC(=O)C(Cc2cc(Cl)ccc2Cl)S1 (stereo not given)	none
COc1ccccc1NCc1nnc(SCC(=O)N/N=C/c2ccco2)n1-c1ccc(Cl)cc1Cl	none
COc1ccc(-c2nnc(SCC(=O)N3CCCCC3)o2)c(OC)c1	none (no result: PLK1 PBD inh, PLK1 inh)
Cn1cnc2cc(OC(=O)c3ccccc3)ccc21	none
COc1ccc(NC(=O)C2OCCc3ccccc32)c(OC)c1 (stereo not given)	CYP2C19 inh 91
